Results: PubChem BioAssay (EPA / NIEHS)
Active and inactive are the calls of the source. How the source made its calls: active means hit-call score of the fitted dose curve at least 0.9, where 1 is the maximum; inactive means score below 0.9.

Tests used:
[1] = ATG_M_61_CIS: Attagene CIS-FACTORIAL HepG2 Assay for M61 Transcription Factor (Internal Marker) (AID 2282937); conditions: HepG2 Attagene CIS-FACTORIAL M61 internal marker reporter; actives raise or lower the signal
Method in brief: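 Using transiently transfected HepG2 liver cells, reporter transcript levels were assessed 24 h post-dosing by RT-PCR and capillary electrophoresis. Changes in either direction were fitted relative to DMSO controls.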

[2] = ATG_EGR_CIS: Attagene CIS-FACTORIAL HepG2 Assay for human Early Growth Response 1 (EGR1) (AID 2282938); conditions: HepG2 Attagene CIS-FACTORIAL EGR reporter mRNA; actives raise or lower the signal
Method in brief: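 Fluorescent capillary-electrophoresis signal of reporter cDNA fragments serves as read-out. HepG2 cells bear transiently transfected cis-promoter reporter units and are exposed 24 h; gain- or loss-of-signal is fitted against DMSO.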

[3] = ATG_M_19_CIS: Attagene CIS-FACTORIAL HepG2 Assay for M19 Transcription Factor (Internal Marker) (AID 2282939); conditions: HepG2 Attagene CIS-FACTORIAL M19 internal marker reporter; actives raise or lower the signal
Method in brief: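 HepG2, MRTU transient transfection, 24 h dosing. Total RNA → RT-PCR → 6-FAM primer extension → HpaI digest → CE fluorescence. Bidirectional curve fit, DMSO negative control.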

[4] = ATG_ERE_CIS: Attagene CIS-FACTORIAL HepG2 Assay for Estrogen Response Element (ERE) (AID 2282940); conditions: HepG2 ERE cis-reporter, Attagene RNA transcript; actives raise or lower the signal
Method in brief: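 After a 24 h chemical treatment, RNA from reporter-transfected HepG2 cells is reverse-transcribed, PCR-amplified and fluorescently labelled. Fragments separated by capillary electrophoresis give reporter signal; DMSO serves as negative control.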

[5] = ATG_Ets_CIS: Attagene CIS-FACTORIAL HepG2 Assay for human Erythroblast Transformation Specific (ETS) (AID 2282941); conditions: HepG2 ETS cis-reporter transcription, actives raise or lower the signal
Method in brief: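 Steps: transfect HepG2 with multiple reporter units; treat compound 24 h; isolate RNA, DNase-treat, reverse-transcribe; PCR-amplify, label with 6-FAM, digest with HpaI; separate by capillary electrophoresis. Activity fitted both directions versus DMSO.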

[6] = biological target: Hepatocyte nuclear factor 3-beta (Homo sapiens) (UniProt Q9Y261); assay: ATG_FoxA2_CIS: Attagene CIS-FACTORIAL HepG2 Assay for human Forkhead box A2 (FOXA2) (AID 2282942); conditions: HepG2 cis-reporter transcription factor activity, 24 h; actives raise or lower the signal
Sequence of Hepatocyte nuclear factor 3-beta (Homo sapiens) (Q9Y261 whole entry, looked up, the tested form may be a part): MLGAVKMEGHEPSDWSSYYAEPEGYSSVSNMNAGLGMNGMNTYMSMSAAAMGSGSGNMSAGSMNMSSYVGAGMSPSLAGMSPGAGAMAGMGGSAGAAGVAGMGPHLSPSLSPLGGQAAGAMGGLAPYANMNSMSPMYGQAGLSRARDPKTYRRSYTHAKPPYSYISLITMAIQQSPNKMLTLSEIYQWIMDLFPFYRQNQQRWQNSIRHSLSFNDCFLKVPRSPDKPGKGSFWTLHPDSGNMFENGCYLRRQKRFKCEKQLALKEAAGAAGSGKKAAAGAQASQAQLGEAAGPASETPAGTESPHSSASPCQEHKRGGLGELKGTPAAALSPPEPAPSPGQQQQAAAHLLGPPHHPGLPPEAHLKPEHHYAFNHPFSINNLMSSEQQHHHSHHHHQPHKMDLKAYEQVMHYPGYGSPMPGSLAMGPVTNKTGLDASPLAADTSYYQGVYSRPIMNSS
Method in brief: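 Fluorescence signal of reporter cDNA fragments, separated by capillary electrophoresis, reflects endogenous transcription factor activity in transfected HepG2 after 24 h. Both increases and decreases fitted against DMSO.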

[7] = ATG_FoxO_CIS: Attagene CIS-FACTORIAL HepG2 Assay for human Forkhead box O (FoxO) (AID 2282943); conditions: HepG2 Attagene cis-reporter, FoxO element, mRNA; actives raise or lower the signal
Method in brief: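 Human hepatoma HepG2 cells carry transiently introduced reporter transcription units controlled by cis promoter elements. Chemical treatment lasted 24 h, and mRNA signal was compared with DMSO.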

[8] = ATG_GATA_CIS: Attagene CIS-FACTORIAL HepG2 Assay for human GATA Binding Protein (AID 2282944); conditions: HepG2 GATA cis-element reporter, Attagene multiplex mRNA; actives raise or lower the signal
Method in brief: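 Cells: HepG2, transiently transfected with cis-regulated reporter transcription units. Exposure: 24 h. Detection: RT-PCR plus capillary electrophoresis of FAM-labeled fragments. Analysis: bidirectional, DMSO as baseline.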

[9] = ATG_GLI_CIS: Attagene CIS-FACTORIAL HepG2 Assay for human Zinc Finger Protein GLI1 (AID 2282945); conditions: HepG2, Attagene cis-factorial reporter mRNA, GLI element; actives raise or lower the signal
Method in brief: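 Bidirectional curve fits relative to DMSO, using reporter mRNA levels from RT-PCR plus capillary electrophoresis. Cells were HepG2 transiently carrying cis-regulated reporter constructs, harvested 24 h after dosing.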

SMILES	outcome [1]	outcome [2]	outcome [3]	AC50 [4]	outcome [5]	outcome [6]	outcome [7]	outcome [8]	outcome [9]	outcome [4]
O=c1c2ccccc2oc2ccccc12	inactive	inactive	inactive	26.4 µM (active)	inactive	inactive	inactive	inactive	inactive	–
CCCCCCOC(=O)C(C)CC (centres undefined)	inactive	inactive	inactive	–	inactive	–	inactive	inactive	inactive	inactive
C[C@]12C=CC(=O)C=C1CC[C@@H]1[C@@H]2[C@@H](O)C[C@@]2(C)[C@H]1CC[C@]2(O)C(=O)CO	inactive	–	inactive	–	inactive	inactive	inactive	inactive	inactive	inactive
O=CN1CCCCC1	inactive	inactive	inactive	–	inactive	inactive	inactive	inactive	inactive	inactive
Nc1nc2ccccc2[nH]1	inactive	–	inactive	77.9 µM (active)	inactive	inactive	inactive	inactive	inactive	–
NCCCN1CCN(CCCN)CC1	inactive	–	inactive	–	inactive	inactive	inactive	inactive	inactive	inactive
COc1cc(C)ccc1C(C)C	inactive	inactive	inactive	–	inactive	inactive	inactive	inactive	inactive	inactive
CCCc1ccc(OC)cc1	inactive	inactive	inactive	–	–	inactive	inactive	inactive	inactive	inactive
c1ccc(-c2ccccn2)nc1	inactive	–	inactive	–	–	inactive	inactive	–	inactive	inactive
CCO[Si](C)(OCC)OCC	inactive	inactive	inactive	–	inactive	inactive	inactive	inactive	inactive	inactive
FC(F)=C(F)OC(F)(F)C(F)(F)C(F)(F)F	inactive	inactive	inactive	–	inactive	inactive	inactive	inactive	inactive	inactive
CCCCOCCOC(=O)COc1nc(Cl)c(Cl)cc1Cl	inactive	inactive	inactive	26.2 µM (active)	inactive	inactive	inactive	inactive	inactive	–
O=C(OCC1CCC2OC2C1)C1CCC2OC2C1 (centres undefined)	inactive	–	inactive	–	inactive	inactive	inactive	inactive	inactive	inactive
CC(C)CCCC(C)CC=O (centres undefined)	inactive	inactive	inactive	–	–	inactive	inactive	inactive	inactive	inactive
C[C@]12CCC(=O)C=C1CC[C@@H]1[C@@H]2C(=O)C[C@@]2(C)[C@H]1CC[C@]2(O)C(=O)CO	inactive	inactive	inactive	–	inactive	inactive	inactive	inactive	inactive	inactive
CCCCCCCCCCCCCCCC[N+](C)(C)CC	inactive	–	inactive	–	inactive	inactive	inactive	inactive	inactive	inactive
C[Si](C)(C)O[Si](O)(O)O	inactive	inactive	inactive	–	inactive	inactive	inactive	inactive	inactive	inactive
C=C[C@](C)(O)CC[C@@H]1[C@@]2(C)CCCC(C)(C)[C@@H]2CC[C@@]1(C)O	inactive	inactive	inactive	–	inactive	inactive	inactive	inactive	inactive	inactive
CCCCCCCCCCOC(C)=O	inactive	inactive	inactive	8.88 µM (active)	inactive	inactive	inactive	inactive	inactive	–
CC[C@H]1OC(=O)[C@H](C)[C@@H](O[C@H]2C[C@@](C)(OC)[C@@H](O)[C@H](C)O2)[C@H](C)[C@@H](O[C@@H]2O[C@H](C)C[C@H](N(C)C)[C@H]2O)[C@](C)(O)C[C@@H](C)C(=NOCOCCOC)[C@H](C)[C@@H](O)[C@]1(C)O	inactive	inactive	inactive	37.6 µM (active)	inactive	inactive	inactive	inactive	inactive	–
